# Values joined by “and” are separate entries in the source; they are usually repeats but may differ in a detail not shown here. Equal entries are not always repeated. Results filed as inconclusive are left out. Some compounds were tested as several samples or in several runs, with calls that do not always agree. Active and inactive are the calls of the source. The calls were made as follows, unless noted: active = hit-call score of the fitted dose curve at least 0.9, where 1 is the maximum; inactive = score below 0.9.
# Tests used:
# [1] = CCTE_Shafer_MEA_dev_network_spike_peak: CCTE's Neural Network Formation Assay for Mean Number of Electrodes in Network Spike, Shafer Lab (AID 2284049);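 as to AC50: fitted for loss of signal meaning fewer electrodes in network spikes than DMSO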
# Summary of the method: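 Rat cortical primary culture, 1.5 x 10^5 cells/well, 48-well MEA (16 electrodes/well). Dosing day 0 through DIV 12, full media/compound exchange DIV 5, 9. AxIS adaptive spike detection; AUC over days 5/7/9/12; loss-of-signal vs DMSO.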
# [2] = CCTE_Shafer_MEA_dev_spike_duration_mean: CCTE's Neural Network Formation Assay for Mean Spike Duration, Shafer Lab (AID 2284051);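 also: mean network spike duration pooled as area under curve over DIV 5 to 12 recordings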;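 as to AC50: potency for a decrease in mean network spike duration versus DMSO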
# Summary of the method: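 Rat cortical primary cultures, 48-well MEA (16 electrodes/well); compound from plating, renewed DIV 5, 9. Network spike duration (AxIS adaptive detector) recorded DIV 5/7/9/12, combined as trapezoidal AUC; loss direction vs DMSO.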
# [3] = CCTE_Shafer_MEA_dev_network_spike_duration_std: CCTE's Neural Network Formation Assay for Standard Deviation of Network Spike Duration, Shafer Lab (AID 2284052);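 also: area under curve of spike duration SD across recording days 5 to 12; hits are decreases in network spike duration SD versus DMSO vehicle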
# Summary of the method: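 Rat cortical cultures, 1.5 x 10^5 cells/well, exposed continuously from plating to DIV 12 with media/compound renewal at DIV 5, 9. Spontaneous activity recorded DIV 5/7/9/12, AxIS adaptive spike detector; AUC across days; negative direction vs DMSO.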
# [4] = CCTE_Shafer_MEA_dev_per_network_spike_spike_percent: CCTE's Neural Network Formation Assay for Percent of Spikes in a Network Spike, Shafer Lab (AID 2284054)
# Summary of the method: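 Rat primary cortical cultures, 1.5 x 10^5 cells/well on MEA. Continuous compound exposure d0–12, medium/compound renewed DIV 5, 9. Network-spike spike % (0.05 s peak window), AUC over 4 recordings, DMSO baseline.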
# [5] = CCTE_Shafer_MEA_dev_LDH: CCTE's Lactate Dehydrogenase Assay for Cytotoxicity in the Neural Network Formation Assay, Shafer Lab (AID 2284068; active = hit-call score of the fitted dose curve at least 0.9, where 1 is the maximum;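 also: exposure for twelve days from plating with re-dosing on DIV 5 and 9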)
# Summary of the method: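 Rat cortical primary neurons, MEA culture; dosing day 0–12, full medium plus compound exchange DIV 5, 9. Read-out: LDH enzyme activity, spectrophotometric. DMSO = negative control/baseline; signal loss → cytotoxicity.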
# [6] = CCTE_Shafer_MEA_dev_mutual_information_norm: CCTE's Neural Network Formation Assay for Mutual Information Normalization, Shafer Lab (AID 2284091);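 as to AC50: mutual information between electrodes summarised as area under curve across four recording days; potency is for a decrease in mutual information relative to DMSO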
# Summary of the method: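 Developing rat cortical networks on 16-electrode MEA wells are treated throughout formation (DIV 0–12). Shared electrode information is recorded four times, converted to area-under-curve, and fitted for decreases against DMSO vehicle.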
# [7] = CCTE_Shafer_MEA_dev_correlation_coefficient_mean: CCTE's Neural Network Formation Assay for Mean Correlation Coefficient, Shafer Lab (AID 2284093);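 as to AC50: well mean pairwise spike train correlation integrated as AUC over recording days 5 to 12; potency fitted for loss of correlation relative to DMSO vehicle wells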
# Summary of the method: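 Rat cortical cultures, 1.5 x 10^5 cells/well, dosed from day 0 for 12 days. Spontaneous spikes recorded DIV 5/7/9/12; electrode-pair correlation coefficients averaged, AUC taken. Fit in loss direction vs DMSO.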
# [8] = CCTE_Shafer_MEA_acute_AB: CCTE's Alamar Blue Assay for Cytotoxicity in the Neural Acute Assay, Shafer Lab (AID 2284069; active = hit-call score of the fitted dose curve at least 0.9, where 1 is the maximum;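 also: active compounds lower the viability signal compared with DMSO wells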)
# Summary of the method: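 Read-out: resazurin fluorescence (ex 544, em 590 nm) after CTB reagent at 1:6 dilution in fresh media. Cells: primary rat cortical neuron networks, DIV 13 or 15, chemically exposed on MEA plates; DMSO as negative control/baseline.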
# [9] = CCTE_Shafer_MEA_dev_AB: CCTE's Alamar Blue Assay for Cytotoxicity in the Neural Network Formation Assay, Shafer Lab (AID 2284083; active = hit-call score of the fitted dose curve at least 0.9, where 1 is the maximum;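 also: resazurin reduction fluorescence as viability of cultured neurons; twelve days of exposure from plating with re-dosing on DIV 5 and 9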)
# Summary of the method: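 Rat cortical primary cultures, 1.5 x 10^5 cells/well on MEA; continuous compound exposure over 12 days of network development, re-dosed with full medium change DIV 5 and 9. Alamar Blue fluorescence; loss of signal = cytotoxicity vs DMSO baseline.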
# [10] = CCTE_Shafer_MEA_acute_LDH: CCTE's Lactate Dehydrogenase Assay for Cytotoxicity in the Neural Acute Assay, Shafer Lab (AID 2284086; active = hit-call score of the fitted dose curve at least 0.9, where 1 is the maximum;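 also: active means LDH release rises above DMSO vehicle level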)
# Summary of the method: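 Medium from rat cortical neuron MEA cultures sampled right after the 40 min compound-exposure recording; released LDH measured by absorbance at 490 nm. Analyzed as signal gain relative to DMSO.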
# DIO2 (gene 1734) = assay: CCTE_GLTED_hDIO2: CCTE's human Deiodinase 2 (DIO2) Inhibition Assay, Great Lakes Toxicology and Ecology Division (GLTED) Lab (AID 2284050; active = hit-call score of the fitted dose curve at least 0.9, where 1 is the maximum)
# Summary of the method: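 Cell-free human DIO2 incubated 3 h with chemical; liberated iodide quantified by Sandell-Kolthoff absorbance. Triplicate plates; loss of signal fitted vs DMSO.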
# DIO3 (gene 1735) = assay: CCTE_GLTED_hDIO3: CCTE's human Deiodinase 3 (DIO3) Inhibition Assay, Great Lakes Toxicology and Ecology Division (GLTED) Lab (AID 2284055; active = hit-call score of the fitted dose curve at least 0.9, where 1 is the maximum;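 also: potency is for inhibition seen as loss of released iodide signal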)
# Summary of the method: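 Human DIO3 from an adenovirus expression system is incubated 3 h with test chemical. Released iodide is quantified by Sandell-Kolthoff absorbance, in triplicate plates. Loss of signal is fitted relative to DMSO.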
# [11] = IUF_NPC1b_proliferation_BrdU_72hr: Leibniz Research Institute for Environmental Medicine (IUF) 72-hour Neural Progenitor Cell Bromodeoxyuridine (BrdU) Proliferation Assay (NPC1b) (AID 2284207)
# Summary of the method: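 Proliferation of primary human neural progenitor cells: 72 h compound treatment at 37C, 5% CO2, pH 7.2-7.6, in EGF/FGF-containing medium. Readout is BrdU uptake (last 16 h) by chemiluminescent ELISA, normalised to DMSO.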
# [12] = IUF_NPC1a_proliferation_area_72hr: Leibniz Research Institute for Environmental Medicine (IUF) 72-hour Neural Progenitor Cell Proliferation Area Assay (NPC1a) (AID 2284208)
# Summary of the method: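 Spheres of 0.3 mm are plated singly in growth-factor medium and exposed from day 0. After three days at 37C and 5% CO2, sphere area is measured by phase contrast imaging, with activity referenced to DMSO.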
# [13] = IUF_NPC1_viability_72hr: Viability Assessment at 72 hours in the Leibniz Research Institute for Environmental Medicine (IUF) Neural Progenitor Cell Proliferation Assay (NPC1) (AID 2284209)
# Summary of the method: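 Single spheres (0.25-0.35 mm) of human fetal cortex-derived neural progenitor cells were grown in proliferation medium with EGF and FGF at 37C and 5% CO2. They were exposed for 72 h without renewal, and viability was read by alamar blue resorufin fluorescence.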
# [14] = CCTE_Mundy_HCI_Cortical_Synap_Neur_Matur_NeuriteSpotCountPerNeuriteLength: CCTE's Synaptogenesis and Neurite Maturation Assay in rat cortical cells for Neurite Spot Count per Neurite Length, Mundy Lab (AID 2284210)
# Summary of the method: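 Primary rat cortical neurons, compound exposure DIV 7–12, 288.33 h endpoint. Hoechst, anti-MAP2 and anti-synaptophysin labelling; neurite-associated puncta per neurite length scored by automated imaging relative to DMSO controls.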
# [15] = CCTE_Mundy_HCI_Cortical_Synap_Neur_Matur_BPCount: CCTE's Synaptogenesis and Neurite Maturation Assay in rat cortical cells for Branch Point Count, Mundy Lab (AID 2284211)
# Summary of the method: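 Rat primary cortical cultures, AraC added DIV 5; chemicals dosed DIV 7 through DIV 12. Fixed cells stained for MAP2, synaptophysin and Hoechst; neurite branch points counted by automated high-content imaging, fitted relative to DMSO.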
# [16] = UKN5_HCS_SBAD2_cell_viability: Viability Assessment in the University of Konstanz (UKN) Leist Lab Neurite Outgrowth Assay in human iPSC-derived immature Dorsal Root Ganglia Neurons (UKN5) (AID 2284056)
# Summary of the method: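 iPSC-derived immature peripheral neurons (SBAD2) seeded on Matrigel with CHIR99021, SU5402 and DAPT, dosed 1 h later for 24 h. Viability from Hoechst H-33342 and calcein-AM live staining, high-content imaging; bidirectional fit versus DMSO.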
# [17] = UKN5_HCS_SBAD2_neurite_outgrowth: University of Konstanz (UKN) Leist Lab Neurite Outgrowth Assay in human iPSC-derived immature Dorsal Root Ganglia Neurons (UKN5) (AID 2284070); conditions: actives raise or lower the signal
# Summary of the method: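 SBAD2 iPSC-derived immature peripheral neurons on Matrigel, 100.000 cells/cm2, medium with CHIR99021 (1.5 uM), SU5402 (5 uM), DAPT (5 uM); compound added 1 h post-seeding for 24 h. Calcein-AM neurite area by high-content imaging; Hoechst H-33342 viability; bidirectional fit vs DMSO.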
compound,measurement,setting,value
OCC(F)(F)OC(F)(F)C(F)(F)OC(F)(F)CO,outcome,[1],inactive
same,outcome,[2],inactive
same,outcome,[3],inactive
same,outcome,[4],inactive
same,outcome,[5],inactive
same,outcome,[6],inactive
same,outcome,[7],inactive
ClC1=C(Cl)C2(Cl)C3C(Cl)C(Cl)CC3C1(Cl)C2(Cl)Cl (configuration not stated),AC50,[1],6.76 µM (active)
same,AC50,[2],7.67 µM (active)
same,outcome,[3],inactive
same,AC50,[4],7.62 µM (active)
same,AC50,[5],7.62 µM (active)
same,outcome,[8],inactive
same,AC50,[9],7.42 µM (active)
same,outcome,[10],inactive
same,AC50,[6],7.75 µM (active)
same,AC50,[7],7.71 µM (active)
O=C(O)C1C(C(=O)O)C2(Cl)C(Cl)=C(Cl)C1(Cl)C2(Cl)Cl (configuration not stated),outcome,[1],inactive
same,outcome,[2],inactive
same,outcome,[3],inactive
same,outcome,[4],inactive
same,outcome,[5],inactive
same,outcome,[8],inactive
same,outcome,[6],inactive
same,outcome,[7],inactive
C=CC(=O)OCC(F)(F)C(F)F,AC50,[1],9.04 µM (active)
same,AC50,DIO2 (gene 1734),47.3 µM (active)
same,AC50,[2],15 µM (active)
same,outcome,[3],inactive
same,AC50,[4],15 µM (active)
same,AC50,DIO3 (gene 1735),52.4 µM (active)
same,AC50,[5],8.15 µM (active)
same,AC50,[9],20.7 µM (active)
same,AC50,[6],5.12 µM (active)
same,AC50,[7],11.3 µM (active)
CCOc1ccc(C(C)(C)COCc2cccc(Oc3ccccc3)c2)cc1,AC50,[1],6.54 µM (active)
same,AC50,[2],4.41 µM (active)
same,outcome,[3],inactive
same,AC50,[4],10 µM (active)
same,AC50,[5],15.2 µM (active)
same,AC50,[9],1.98 µM (active)
same,AC50,[6],3.09 µM (active)
same,AC50,[7],10 µM (active)
same,AC50,[11],1.92 µM (active)
same,outcome,[12],inactive
same,outcome,[13],inactive
same,AC50,[14],23.7 µM (active)
same,AC50,[15],26.8 µM (active)
c1ccc(OP(Oc2ccccc2)Oc2ccccc2)cc1,outcome,[1],inactive
same,outcome,[2],inactive
same,outcome,[3],inactive
same,outcome,[4],inactive
same,outcome,[5],inactive
same,outcome,[6],inactive
same,outcome,[7],inactive
OCC(F)(F)OC(F)(F)C(F)(F)OC(F)(F)C(F)(F)OC(F)(F)CO,outcome,[1],inactive
same,outcome,[2],inactive
same,outcome,[3],inactive
same,outcome,[4],inactive
same,outcome,[9],inactive
same,outcome,[6],inactive
same,outcome,[7],inactive
CC(C)(C)c1ccccc1OP(=O)(Oc1ccccc1)Oc1ccccc1,AC50,[1],22.9 µM (active)
same,outcome,[1],inactive
same,AC50,[2],25.7 µM (active)
same,outcome,[2],inactive
same,outcome,[3],inactive
same,AC50,[4],15 µM (active)
same,outcome,[4],inactive
same,AC50,[5],15.5 µM (active) and 26 µM (active)
same,AC50,[9],15 µM (active)
same,outcome,[9],inactive
same,outcome,[10],inactive
same,outcome,[6],inactive
same,AC50,[7],24.4 µM (active)
same,outcome,[7],inactive
same,outcome,[11],inactive
same,outcome,[12],inactive
same,outcome,[13],inactive
same,outcome,[14],inactive
same,AC50,[15],2.98 µM (active)
CC(O)C(F)(F)C(F)(F)F (configuration not stated),outcome,[1],inactive
same,outcome,[2],inactive
same,outcome,[3],inactive
same,outcome,[4],inactive
same,outcome,[9],inactive
same,outcome,[6],inactive
same,outcome,[7],inactive
CCCCC(CC)COP(=O)(Oc1ccccc1)Oc1ccccc1 (configuration not stated),AC50,[1],1.67 µM (active)
same,outcome,[2],inactive
same,outcome,[3],inactive
same,outcome,[4],inactive
same,AC50,[5],6.12 µM (active)
same,outcome,[9],inactive
same,outcome,[10],inactive
same,outcome,[6],inactive
same,outcome,[7],inactive
same,AC50,[11],0.542 µM (active)
same,outcome,[12],inactive
same,outcome,[13],inactive
same,outcome,[14],inactive
same,outcome,[15],inactive
c1cc2c3c(cccc3c1)CC2,outcome,[1],inactive
same,outcome,[2],inactive
same,outcome,[3],inactive
same,outcome,[4],inactive
same,outcome,[9],inactive
same,outcome,[6],inactive
same,outcome,[7],inactive
O=S1(=O)OCC2C(CO1)C1(Cl)C(Cl)=C(Cl)C2(Cl)C1(Cl)Cl (configuration not stated),outcome,[16],inactive
same,outcome,[17],inactive
same,outcome,[11],inactive
same,outcome,[12],inactive
same,outcome,[13],inactive
CCCCOCCOP(=O)(OCCOCCCC)OCCOCCCC,outcome,[11],inactive
same,outcome,[12],inactive
same,outcome,[13],inactive
